HEK cytotox: Cytotoxic Profiling in HEK 293 Cell Line of Diverse Libraries Using Quantitative High-Throughput Screening; HEK 293 viability, ATP luminescence (CellTiter-Glo), 48-72 h; Potency, µM (series often up to 115 µM), for the others: at the highest dose activity change, negative = cytotoxicity, hits mostly inhibitors; hit rate 6.6% among 94,000; note: nearly all actives have a fitted effect of over 60% in size
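250 HEK 293 cells/well; compound by pintool; incubated 48 or 72 hr at 37 degree Celsius; CellTiter-Glo added, 10 min RT, luminescence imaged.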
NIH3T3 tox: Cytotoxic Profiling in NIH 3T3 Cell Line of Diverse Libraries Using Quantitative High-Throughput Screening; hit rate 4.3% among 94,000; NIH 3T3 viability, CellTiter-Glo ATP luminescence, 48-72 h; Potency, µM (doses to about 96.7 µM), for the others: at the highest dose activity change, negative = cytotoxicity, usual class: inhibitors; note: nearly all actives have a fitted effect of over 55% in size
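First NIH 3T3 cells are plated at 400 cells/well; next compound is pinned in; then plates incubate 48 or 72 hr at 37 °C; finally CellTiter-Glo is added and luminescence read after 10 min.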
NPR1 antag: Natriuretic polypeptide receptor (hNpr1) antagonism - Primary qHTS; HEK293 hNpr1 GloSensor cGMP, ANP-stimulated luminescence; hit rate 1.6% among 76,000; AID 1347048, 2019; Atrial natriuretic peptide receptor 1 (Homo sapiens), P16066; Potency, µM (doses to about 46.3 µM), for inactives: at the highest dose activity change, negative = inhibition, hits mostly inhibitors; calls by dose curve; note: nearly all actives have a fitted effect of over 60% in size
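HEK293 cells stably expressing human Npr1 and cGMP GloSensor pGS-40F, loaded 2 h with 2% GloSensor reagent, given compound 30 min at room temperature. Luminescence read before and 20 min after 0.1 nM hNppA.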
FLuc inh: Firefly luciferase inhibition profiling of diverse chemical library using quantitative high-throughput screening | Luciferin 4-monooxygenase (Photinus pyralis), P08659 | purified P. pyralis luciferase, luminescence, biochemical | Potency, µM (titrated, usually from 115 µM), hits mostly inhibitors | hit rate 2.5% among 76,000 | AID 1347043, 2019; note: nearly all actives have a fitted effect of over 65% in size
Target sequence (P08659 whole entry, looked up): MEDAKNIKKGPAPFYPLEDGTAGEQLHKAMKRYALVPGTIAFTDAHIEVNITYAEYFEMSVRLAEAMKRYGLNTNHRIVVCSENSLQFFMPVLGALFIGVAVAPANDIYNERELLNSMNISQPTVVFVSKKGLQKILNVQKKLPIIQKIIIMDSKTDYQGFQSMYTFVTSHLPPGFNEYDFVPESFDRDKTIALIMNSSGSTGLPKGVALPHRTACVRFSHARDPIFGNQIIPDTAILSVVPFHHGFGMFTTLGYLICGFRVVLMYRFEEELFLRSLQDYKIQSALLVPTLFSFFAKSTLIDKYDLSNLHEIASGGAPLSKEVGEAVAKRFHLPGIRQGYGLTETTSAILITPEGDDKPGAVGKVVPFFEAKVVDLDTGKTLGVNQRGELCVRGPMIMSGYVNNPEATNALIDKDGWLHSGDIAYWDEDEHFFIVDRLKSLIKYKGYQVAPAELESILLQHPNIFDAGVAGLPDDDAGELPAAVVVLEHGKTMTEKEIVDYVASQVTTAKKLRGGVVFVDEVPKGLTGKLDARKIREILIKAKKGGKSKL
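Purified 10nM P. pyralis luciferase with 10uM D-luciferin and 10uM ATP in 50mM Tris acetate pH 7.5, 10mM Mg acetate, 0.01% Tween-20, 0.05% BSA. qHTS titration; luminescence read by CCD imager.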
An asterisk follows results filed as active; i = inactive; u = inconclusive; x = no result shown; ! = repeats disagree; [ ] = another dose, or the depositor's remark. Rows were chosen to be rich in hits. Some 11% of all compounds tested hit in one or more screens of this group. Unless noted, calls come from the whole dose curve; as a rule, active = well fitted curve in the direction sought with a large enough effect; inconclusive = small, poorly fitted or top-dose-only effect, or another doubt; inactive = no such curve, though single readings can be large; an effect the other way counts as inactive or inconclusive. % is set by controls: 0 for no effect and ±100 for the full control effect; potency is the fitted concentration of half-maximal effect.

SMILES | HEK cytotox | NIH3T3 tox | NPR1 antag | FLuc inh
Cc1cc(C)cc(-c2ccc(CN3CCCC(NC(=O)C(C)C)C3)cc2)c1 (centres undefined) | -35% | -22% | x | x
O=C(NC1CCN(Cc2cccc(-c3cccs3)c2)CC1)C1CCCC1 | -37% | -19% | x | x
CC(C)CNc1nccc(C2(c3ccccc3Cl)CCNCC2)n1 | 25µM* | 28µM* | -6% | i
CCc1ccc(NC(=O)c2ccc(CN3C(=O)NC4(CCOCC4)C3=O)cc2)cc1 | u | u | u | 13µM*
Cn1nc(C2CCCN(C(=O)CCC3CCCC3)C2)n(Cc2ccccc2)c1=O (centres undefined) | -21% | u | x | x
COc1ccccc1-c1cccc(CN2CCC(N[S+](=O)([O-])c3c(C)noc3C)CC2)c1 | 35µM* | 35µM* | x | x
COc1ccc(-c2nc(-c3c(C)noc3C)cc3cc(CN(C)C)oc23)cn1 | u | 50µM* | -1%[70.6 µM] | i
O=C(c1ccc2nnc(-c3ccc(Cl)cc3)n2c1)N1CCN(c2ncccn2)CC1 | 1% | -23% | x | x
CCc1cccc(NC(=O)c2ccc3c(c2)N(C)C2CCCN2C3=O)c1 (centres undefined) | u | u | 0% | 25µM*
CC1(CNc2ccccc2)COc2ccc(C(=O)NCCN3CCOCC3)cc2N1 (centres undefined) | u | -5%[138 µM] | -2%[70.6 µM] | i
CN1Cc2ncnc(NCCc3ccccc3)c2CN(C2CCC2)C1=O | 63µM* | u | 0%[70.6 µM] | i
CC(C)c1ccc(CNC(=O)c2cc3n(n2)CC(c2ccc(Cl)cc2)OC3)cc1 (centres undefined) | 32µM* | 28µM* | -27% | i
O=C(c1ccccc1)N1CCC(C(=O)N2CCC(N3Cc4ccccc4C3=O)CC2)CC1 | u | -28% | x | x
COc1cccc(NC(=O)c2c(C)oc3ccn(Cc4ccc(F)cc4)c(=O)c23)c1 | u | -19% | -3% | i
COc1cccc(Nc2ncc3c(n2)C(C)(C(=O)Nc2ccc(OC)nc2)CC3)c1 (centres undefined) | 89µM* | u | 4%[70.6 µM] | i
COc1ccc(NC(=O)c2cccc3c2CCN3C(=O)Nc2ccc(F)cc2)cc1 | u | -12% | 2% | u
COc1ccccc1CNC[C@H]1Cn2cc(-c3ccc(C)cc3)nc2CO1 | 100µM* | 100µM* | 0%[70.6 µM] | u
COCC(=O)NCCc1ncc(C)n1C1CCCCCC1 | -16% | -18% | x | x
CC(C)c1nc2c(c(-c3ccc(O)cc3)n1)CN(Cc1cccc(C(F)(F)F)c1)CC2 | 32µM* | 22µM* | -8% | i
CN1c2cc(C(=O)Nc3ccc(OC(F)(F)F)cc3)ccc2C(=O)N2CCCC21 (centres undefined) | -24% | -1% | 0% | 40µM*
COc1cc(NC(=O)C2CCN(C(=O)c3ncn4c3COC(c3ccccc3)C4)CC2)cc(OC)c1 (centres undefined) | -19% | -7% | -5% | 25µM*
O=C(Cn1ccn2nc(-c3ccccc3)c(CO)c2c1=O)Nc1cc(Cl)cc(Cl)c1 | 50µM* | -24% | 0% | i
CN(Cc1ccc(-c2ccccc2)cc1)Cc1ccnn1C | 25µM* | u | 20µM* | u
CC(=O)N1CCc2nc(C3CC3)nc(-c3ccc(O)cc3)c2CC1 | -5%[172 µM] | -23%[138 µM] | x | x
COCCNc1ncccc1-c1noc([C@@H]2CCCN2CC(C)(C)C)n1 | u | 50µM* | 1%[70.6 µM] | i
SMILES | HEK cytotox | NIH3T3 tox | NPR1 antag | FLuc inh
COc1ccc(-c2cc(C(=O)N(C)C)c3cnn(C)c3n2)cc1 | 2%[172 µM] | -4%[138 µM] | x | x
CCOc1ccc(NC(=O)c2ccc3c(c2)N(C)C2CCCCN2C3=O)cc1 (centres undefined) | u | u | -1% | u
C[S+](=O)([O-])c1ccc(-c2cc3c(ccn3Cc3ccncc3)c(N3CCOCC3)n2)cc1 | -16% | 6.3µM* | 1% | i
Cc1noc(C)c1[S+](=O)([O-])NC1CCCN(CCn2nc3n(c2=O)CCCC3)C1 (centres undefined) | 1% | -15% | x | x
O=C(NCCNC(=O)c1ccc(C(F)(F)F)cc1)c1ccc(-c2cccc(C(F)(F)F)c2)cc1 | 5% | -2% | x | x
O=C(c1cnccn1)N1CCCC1c1noc(CO)n1 (centres undefined) | 0% | -9% | x | x
FC(F)(F)c1ccc(N2C3CCC2CN(Cc2cccc(-c4cccs4)c2)C3)cc1 | -16% | u | x | x
NCc1ccc(-c2cccc(Cl)c2)cc1 | 45µM* | 32µM* | x | x
O=C(N1CCC2(CC1)CC(N(Cc1ccccc1)C1CC1)CCO2)C1(c2ccccc2)CC1 (centres undefined) | 40µM* | 45µM* | u | i
CCc1nn(-c2ccccc2)c(Oc2cccc(C)c2)c1CCC(=O)N1CCOCC1 | 40µM* | u | -22% | i
CCC1Oc2ccc(NC(=O)c3ccc4c(c3)OCO4)cc2CN(Cc2ccc(F)cc2)C1=O (centres undefined) | 14µM* | u | -13% | u
COc1ccc(NC(=O)CC2CCCN(c3cnn(CC4CC4)c(=O)c3)C2)cc1 (centres undefined) | u | 28µM* | 0% | i
CCCNC(=O)Cc1ccc(N(Cc2ccc(F)cc2)C(=O)c2ccco2)cc1 | 89µM* | u | -1% | i
Cn1cccc1CN1CCC2(CC1)CC(=O)c1ccc(Cl)cc1O2 | 45µM* | u | -12%[70.6 µM] | u
COc1cccc(CN2CCCC(NC(=O)c3cn4ccsc4n3)C2)c1 (centres undefined) | u | -15% | 0% | i
CCN1c2cc(C(=O)Nc3cccc(Cl)c3)ccc2C(=O)N2CCCCCC21 (centres undefined) | u | 40µM* | -2% | i
Cc1ccccc1NC(=O)C1CCc2nc(N3CCN(C(=O)C(C)C)CC3)sc2C1 (centres undefined) | 10µM* | 35µM* | -8% | i
CCC(=O)N(C1CCOCC1)C1CCN(S(=O)(=O)c2ccc(F)c(C)c2)CC1 | 1% | u | 0% | i
COCCCNc1ncccc1-c1cc(-c2ccccc2)nc2c(C)noc12 | 112µM* | u | 5%[70.6 µM] | i
Cc1ccccc1C(=O)NC1CCN(c2ccc3nnc(C4CC4)n3n2)C1 (centres undefined) | 5% | -25% | x | x
O=C1COc2ccc(OCc3ccccc3)nc2CN1Cc1ccc(F)cc1 | u | u | -25%[70.6 µM] | u
Cc1ccc([S+](=O)([O-])NC2CCN(C(=O)c3ccc(-c4cncnc4)cc3)CC2)cc1 | i | -11% | x | x
Cc1ccc(-n2c(C3CCN(C(=O)c4ccco4)CC3)n[nH]c2=O)cc1 | 6% | 22µM* | 2% | i
CCOC(=O)c1cccc(NC(=O)c2c(C)oc3ccn(Cc4ccc(F)cc4)c(=O)c23)c1 | 40µM* | u | -5% | i
O=C(NCCc1ccccc1F)C1CCCN(c2ccnc3ccnn23)C1 (centres undefined) | u | -26% | x | x
c1csc(-c2nc3nccc(-c4ccncc4)n3n2)c1 | -4% | -14% | 3% | i

Screening data deposited in PubChem by National Center for Advancing Translational Sciences (NCATS).
